Over roughly 25,000 sequences, “ln(normalized median fluorescence intensity)” has its median near 6.7; the highest 2% begin near 10. What follows is part of a selection rich in the highest values, with near analogues and random picks from the rest.

For this assay, the system named is PfHDP1 homeodomain (GST-tagged). Description: gcPBM binding intensity (ln(normalized median fluorescence intensity)); higher = stronger DNA binding. In outline:
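DNA-binding domains from P. falciparum, fused to GST and produced in E. coli, were put on an Agilent 4 × 180k double-stranded probe array for 1 h in 1× PBS holding 1% milk, 0.2 mg/ml BSA, 0.5% salmon testes DNA and 0.03% Triton X-100. Probes were primer-extended, 36 bp long and drawn from intergenic genomic regions, with negative controls included. After Alexa488 anti-GST antibody detection and a 488 nm scan, binding intensity was set as the highest Masliner-normalised natural-log median intensity across replicate spots of either probe orientation.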
As for “AAATATATCATACAAAGTACTTGGAATTAATATATA [XGTACX_site8907]”, the “gcPBM binding intensity (ln)” value came out at 6.3.

As for “TTATTTTATTTTTGTGCACACTGATAAATTGAAAAG [CACACA_site2949]”, the “gcPBM binding intensity (ln)” value came to 11.2. Consider “CGTATGCACAAATTATGTACTTATATATATATATAT [XGTACX_site2348]”, for which the “gcPBM binding intensity (ln)” value amounted to 10.9. Take “TTTATTGCTCTATATGCACACCTTAATTCTTCATTT [CACACA_site8682]”: the “gcPBM binding intensity (ln)” value came out at 11.1. “CTTTTTTTTTTTTTTGCACACACATATATAAATATA [CACACA_site3950]”: the “gcPBM binding intensity (ln)” value is 10.6.

Turning to “AAAAAAAAAAAAGGCACACAAACATATGTAGACATA [CACACA_site2284]”, the “gcPBM binding intensity (ln)” value was 6.61. As for “CATATAAAAATGTGCACACACACACCGATATATATT [CACACA_site4940]”, the “gcPBM binding intensity (ln)” value is 10.8.

“ATAAATAATTATATATGTACACATTATGAATGGATA [XGTACX_site8336]”: the “gcPBM binding intensity (ln)” value turned out to be 6.74. Regarding “CAAAACATTTTATCTACACACATATATAAATAAATA [CACACA_site3220]”, the “gcPBM binding intensity (ln)” value is 6.36. For the sequence “TGTGTTTATACGTTTTGTACATATTTTTATTTTGTA [XGTACX_site6425]”, the “gcPBM binding intensity (ln)” value amounted to 6.74. In the case of “ATATTACACATATATGCACACATTGTAGTTATTTAT [CACACA_site8843]”, the “gcPBM binding intensity (ln)” value was 8.92. On to “TATTTTTTCTTTCATTGTACTTTTTTTTTGTTTTGT [XGTACX_site4081]”, for which the “gcPBM binding intensity (ln)” value turned out to be 6.8. With “ATATTATTTTATGCTACACACATTTTCTCTTATAAA [CACACA_site943]”, the “gcPBM binding intensity (ln)” value was found to be 7.25. “GTTTATGTATTATTATGTACGTATCATAATATATAT [XGTACX_site2385]”: the “gcPBM binding intensity (ln)” value amounted to 6.87.

With “TTTTTTTTTATTATCATGCACACATTTTTTTTTTTT [CACACA_site2254]”, the “gcPBM binding intensity (ln)” value was determined as 9.1.

“ATAATTATTAAGAGAACATGCAAAATATATATGTTT [TGCATGCA_site503]”: the “gcPBM binding intensity (ln)” value amounted to 6.68. As for “ATATATATAAATATATGTACATAAATATATTTGTAA [XGTACX_site6715]”, the “gcPBM binding intensity (ln)” value is 6.71. As for “CAAGCCCTTCTGCTTACACACAGTAATTATTGTGCA [CACACA_site7399]”, the “gcPBM binding intensity (ln)” value worked out at 6.34. As for “ATATTTTATTTAATTACACACAATATTGCAATTTGT [CACACA_site669]”, the “gcPBM binding intensity (ln)” value was 8.74. In the case of ATATATATATTTAAGGTGCGATTTTGTTATATTTAA, the “gcPBM binding intensity (ln)” value worked out at 7.89. For the sequence “TGATATTTAAATTTTGCACACGCATATGAAATTAGG [CACACA_site1034]”, the “gcPBM binding intensity (ln)” value was found to be 10.1. As for ATTATTAATAATTGTGTGCACAAATATTTATATGCT, the figure is 10.6; as for TTTTTAATTTATTGTGTGCACACAACTATGAGTTTT, 10.3; as for “TAAAATAAAAAGTTTACACACATATATAATTTTAAT [CACACA_site662]”, 6.24. For TTACAATAAATTATAGTGCAATATTTTATTTAATAT the value was 10.6.

Values taken from the supplement of paper PMC11417369.
